In assay [1] the target is Peroxisome proliferator-activated receptor gamma (Homo sapiens) (UniProt P37231). Put plainly: qHTS assay for small molecule agonists of peroxisome proliferator-activated receptor gamma signaling (AID 588536; active = well fitted curve in the direction sought with a large enough effect in the signal ratio, with a control signal flat, not every such curve was filed as active; the % refers to the signal ratio;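 note: 0% = DMSO basal wells and 100% = rosiglitazone at 2 µM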). In a few lines:
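Cells were plated and held 6–6.5 h at 37 C, then compounds were added as a titration series. After a further 16 h, CCF4 dye was loaded for 2 h at room temperature and emission at 460/530 nm recorded.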

Assay [2] concerns the target Vitamin D3 receptor (Homo sapiens) (UniProt P11473). Put plainly: qHTS assay for small molecule antagonists of vitamin D receptor signaling (AID 588541; calls by dose curve;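 note: receptor activated by calcitriol during compound treatment; series mostly up to about 77 µM; % is set by controls: 0 for no effect and ±100 for the full control effect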). In a few lines:
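VDR-UAS-bla HEK293T cells in 2% charcoal-stripped FBS were stimulated with 1-alpha,25-dihydroxyvitamin D3 (3 nM final) plus compound for 16 h at 37 C. The beta-lactamase CCF4 readout was normalized to 50 nM agonist and DMSO, and Hill fits gave IC50.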

Assay [3] shares this target. Put plainly: qHTS assay for small molecule agonists of vitamin D receptor signaling (AID 588543; calls by dose curve;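 note: 0% = DMSO basal and 100% = reference agonist control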). In a few lines:
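β-lactamase reporter, VDR-UAS-bla HEK293T, agonist mode. Cells plated 5 h at 37 °C, compound titration 16 h at 37 °C, CCF4 dye 2 h RT, ratio 460/530 nm. Hill fit → EC50, efficacy vs 50 nM 1α,25-(OH)2D3.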

A short description of assay [4]: qHTS assay for small molecule agonists of retinoid X receptor alpha signaling (AID 588544; calls by dose curve). The following applies: HEK293T RXRa-UAS-bla, beta-lactamase reporter, 18 h; 530 nm emission. (In qHTS, concentration-response curves come from the screen itself.)
Assay [5] addresses Retinoic acid receptor RXR-alpha (Homo sapiens) (UniProt P19793). The assay is described as above.
In assay [6] the target is Thyroid hormone receptor beta (Homo sapiens) (UniProt P10828). As to the kind of experiment: qHTS assay for small molecule agonists of thyroid hormone receptor beta signaling (AID 588545; calls by dose curve). In a few lines:
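HEK 293 TR-UAS-bla; agonist mode; 18 hrs, 37 C; CCF4, ex 405/em 460 and 530 nm; norm. T3 10 nM = 100%, DMSO = 0%; Hill fit → EC50, efficacy.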

Assay [7] can be described thus: qHTS assay for small molecule antagonists of retinoid X receptor alpha signaling (AID 588546; active = well fitted inhibition curve with a large enough effect in the signal ratio, with a control signal flat, not every such curve was filed as active; the % refers to the signal ratio;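 note: cells stimulated with 9-cis-retinoic acid as agonist; % is set by controls: 0 for no effect and ±100 for the full control effect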). The following applies: HEK293T RXRa-UAS-bla, beta-lactamase ratio, antagonist mode; measured here: W530 green channel, cytotoxicity proxy. In a few lines:
(§1)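 Beta-lactamase reporter inhibition, read as CCF4 fluorescence ratio (ex 405, em 460/530 nm) after 2 h at RT. HEK293T UAS-bla cells, 2500/well, were stimulated with 9-cis-RA at 500 or 100 nM final alongside test compound for 18 h at 37 C.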

The target of assay [8] is Retinoic acid receptor RXR-alpha (Homo sapiens) (UniProt P19793). Described as above. The following applies: HEK293T RXRa-UAS-bla, beta-lactamase ratio, antagonist mode. In a few lines: as §1
Chain of Retinoic acid receptor RXR-alpha (Homo sapiens) (P19793 whole entry, looked up): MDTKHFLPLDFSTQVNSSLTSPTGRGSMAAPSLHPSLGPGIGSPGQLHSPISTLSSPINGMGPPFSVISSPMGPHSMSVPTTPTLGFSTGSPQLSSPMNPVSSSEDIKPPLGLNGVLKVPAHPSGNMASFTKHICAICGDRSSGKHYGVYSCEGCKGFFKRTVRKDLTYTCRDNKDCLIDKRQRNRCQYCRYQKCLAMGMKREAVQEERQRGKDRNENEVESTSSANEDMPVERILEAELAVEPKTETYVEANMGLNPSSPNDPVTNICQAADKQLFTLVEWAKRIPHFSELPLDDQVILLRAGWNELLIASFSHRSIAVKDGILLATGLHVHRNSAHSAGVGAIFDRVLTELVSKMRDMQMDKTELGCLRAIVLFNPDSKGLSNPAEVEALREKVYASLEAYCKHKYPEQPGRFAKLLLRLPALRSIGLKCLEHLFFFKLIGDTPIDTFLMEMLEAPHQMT
For assay [9], the target named is Voltage-gated inwardly rectifying potassium channel KCNH2 (Homo sapiens) (UniProt Q12809). Put plainly: qHTS Assay for Small Molecule Inhibitors of the Human hERG Channel Activity (AID 588834).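 Note: top concentration of the series differs between compounds; % is set by controls: 0 for no effect and ±100 for the full control effect; lower thallium flux fluorescence means stronger hERG block; nearly all actives have a fitted effect of over 50% in size.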 In a few lines:
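Thallium-flux (FluxOR) read-out on FDSS: fluorescence read 10 s before and 2 min after stimulation buffer. hERG-BacMam-transduced U2OS cells, compound exposure about 10 min. AC50 by standard Hill equation.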

The nature of assay [10]: S16 Schwann cell viability assay (CellTiter-Glo assay) (AID 624031).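 Note: cellular ATP luminescence as a viability measure; series mostly up to about 58 µM; plate controls were DMSO-treated cells for no effect and cell-free wells for full effect; nearly all actives have a fitted effect of over 70% in size.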 In a few lines:
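Untransfected S16 rat Schwann cells; compound 24 h, 37 °C/5% CO2; CellTiter-Glo ATP luminescence. % activity vs no-cell wells and DMSO controls (0%); concentration-effect curves classed by r2, response magnitude, activity.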
In general terms: Cellular ATP, detected with luciferase, serves as a proxy for viable cell number.

The nature of assay [11]: S16 Schwann cell PMP22 intronic element firefly luciferase assay (AID 624032). Note: nearly all actives have a fitted effect of over 30% in size. Note: potency is the fitted concentration of half-maximal effect. In a few lines: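 Rat S16 Schwann cells stably carrying firefly luciferase driven by a PMP22 intronic element, in 10% FBS, treated 24 h at 37 C. ONE-Glo luminescence normalized to PTC124 control and DMSO (0%); curves classed by r2, magnitude and activity.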
The target of assay [12] is Thyroid hormone receptor beta (Homo sapiens) (UniProt P10828). Put plainly: qHTS assay for small molecule antagonists of thyroid hormone receptor beta signaling (AID 588547; active = well fitted inhibition curve with a large enough effect in the signal ratio, with a control signal flat, not every such curve was filed as active; the % refers to the signal ratio;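 note: cells stimulated with 0.4 nM T3 agonist during compound exposure; series mostly up to about 77 µM; % is set by controls: 0 for no effect and ±100 for the full control effect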). The following applies: TR-UAS-bla HEK293, beta-lactamase ratio, antagonist mode, 18 h. In a few lines:
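TR-UAS-bla GripTite HEK293 cells in 2% charcoal/dextran FBS medium; compounds 0.59 nM to 92 uM with T3 at 0.4nM final, 18 h at 37 C. Beta-lactamase read by CCF4 fluorescence (460/530 nm); Hill fits gave IC50 and efficacy.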

Assay [13] deals with Luciferin 4-monooxygenase (Photinus pyralis) (UniProt P08659). Put plainly: Biochemical firefly luciferase enzyme assay for NPC (AID 624030).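 Note: purified P. pyralis luciferase at 10 nM with luciferin and ATP substrate; series mostly up to about 59 µM; 0% = DMSO and -100% = full luciferase inhibition by PTC124 control; nearly all actives have a fitted effect of over 70% in size.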 In a few lines: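 Purified P. pyralis luciferase at 10 nM in 50 mM Tris Acetate (final), luminescence read within 5 minutes of enzyme addition to compounds. Activity normalised to PTC124 versus DMSO; concentration-response curves classed by r2, magnitude and activity.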
Chain of Luciferin 4-monooxygenase (Photinus pyralis) (P08659 whole entry, looked up): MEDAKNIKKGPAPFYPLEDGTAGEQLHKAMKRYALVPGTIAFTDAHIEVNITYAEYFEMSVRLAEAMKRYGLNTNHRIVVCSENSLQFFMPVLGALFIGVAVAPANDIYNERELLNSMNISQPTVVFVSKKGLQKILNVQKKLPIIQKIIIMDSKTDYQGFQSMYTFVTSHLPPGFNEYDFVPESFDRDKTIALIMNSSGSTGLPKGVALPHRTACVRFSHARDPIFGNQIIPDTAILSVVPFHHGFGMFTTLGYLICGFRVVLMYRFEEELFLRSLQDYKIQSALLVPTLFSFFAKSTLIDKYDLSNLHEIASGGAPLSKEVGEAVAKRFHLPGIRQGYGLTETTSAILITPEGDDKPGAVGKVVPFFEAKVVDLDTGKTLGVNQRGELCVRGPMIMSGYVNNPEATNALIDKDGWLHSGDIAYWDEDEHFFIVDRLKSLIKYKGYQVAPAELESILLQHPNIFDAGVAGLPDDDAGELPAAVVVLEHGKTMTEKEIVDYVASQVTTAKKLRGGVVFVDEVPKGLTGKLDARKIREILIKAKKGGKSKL

Assay [14] can be described thus: qHTS assay for small molecule antagonists of peroxisome proliferator-activated receptor delta signaling (AID 588535; active = well fitted inhibition curve with a large enough effect in the signal ratio, with a control signal flat, not every such curve was filed as active; the % refers to the signal ratio;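 for max response: cells co-treated with a PPAR-delta agonist as stimulator during compound exposure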). The following applies: HEK293T PPARd-UAS-bla, beta-lactamase FRET ratio, 18 h; 460 nm channel. In a few lines: (§2)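 Beta-lactamase reporter read-out (405 nm excitation, 460/530 nm emission) after CCF4 loading for 2 hrs at RT. HEK293T PPAR-delta-UAS-bla cells, 2% charcoal/dextran FBS, compounds for 18 hrs at 37 C. Hill fit gave IC50 and efficacy.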

Assay [15] concerns the target Peroxisome proliferator-activated receptor delta (Homo sapiens) (UniProt Q03181). The assay is described as above. In a few lines:
as §2

Consider 9 molecules from PubChem BioAssay (NCATS).

Several values for one entry are separate records, joined by “and”; a condition that tells them apart may be missing. Equal values may be shown once. Inconclusive results are not listed. Activity calls are given as the source filed them. Unless noted, calls come from the whole dose curve; as a rule, active = well fitted curve in the direction sought with a large enough effect; inconclusive = small, poorly fitted or top-dose-only effect, or another doubt; inactive = no such curve, though single readings can be large; an effect the other way counts as inactive or inconclusive.

Chain of Thyroid hormone receptor beta (Homo sapiens) (P10828 whole entry, looked up): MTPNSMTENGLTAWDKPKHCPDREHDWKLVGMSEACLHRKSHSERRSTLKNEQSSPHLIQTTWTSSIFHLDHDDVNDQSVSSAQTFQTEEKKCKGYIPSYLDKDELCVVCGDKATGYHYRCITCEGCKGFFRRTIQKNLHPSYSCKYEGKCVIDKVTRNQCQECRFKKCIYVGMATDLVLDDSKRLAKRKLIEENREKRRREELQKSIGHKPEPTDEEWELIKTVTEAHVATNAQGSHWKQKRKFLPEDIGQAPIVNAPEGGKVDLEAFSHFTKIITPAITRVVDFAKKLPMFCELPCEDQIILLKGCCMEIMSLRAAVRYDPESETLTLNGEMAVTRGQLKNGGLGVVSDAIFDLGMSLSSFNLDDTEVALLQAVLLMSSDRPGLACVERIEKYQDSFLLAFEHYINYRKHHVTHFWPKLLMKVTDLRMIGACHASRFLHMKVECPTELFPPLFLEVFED
Chain of Peroxisome proliferator-activated receptor delta (Homo sapiens) (Q03181 whole entry, looked up): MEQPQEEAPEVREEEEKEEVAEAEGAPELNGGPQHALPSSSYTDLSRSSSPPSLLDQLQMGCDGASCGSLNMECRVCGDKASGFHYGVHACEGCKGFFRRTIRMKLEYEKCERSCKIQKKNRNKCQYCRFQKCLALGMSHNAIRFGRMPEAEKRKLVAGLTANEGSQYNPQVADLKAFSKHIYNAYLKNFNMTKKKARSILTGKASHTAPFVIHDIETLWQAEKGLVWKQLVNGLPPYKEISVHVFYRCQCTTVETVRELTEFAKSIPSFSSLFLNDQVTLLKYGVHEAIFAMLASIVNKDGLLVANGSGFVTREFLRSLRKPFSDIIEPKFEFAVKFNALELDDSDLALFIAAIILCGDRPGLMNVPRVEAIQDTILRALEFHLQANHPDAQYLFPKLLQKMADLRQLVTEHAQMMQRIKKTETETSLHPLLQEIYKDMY
Chain of Vitamin D3 receptor (Homo sapiens) (P11473 whole entry, looked up): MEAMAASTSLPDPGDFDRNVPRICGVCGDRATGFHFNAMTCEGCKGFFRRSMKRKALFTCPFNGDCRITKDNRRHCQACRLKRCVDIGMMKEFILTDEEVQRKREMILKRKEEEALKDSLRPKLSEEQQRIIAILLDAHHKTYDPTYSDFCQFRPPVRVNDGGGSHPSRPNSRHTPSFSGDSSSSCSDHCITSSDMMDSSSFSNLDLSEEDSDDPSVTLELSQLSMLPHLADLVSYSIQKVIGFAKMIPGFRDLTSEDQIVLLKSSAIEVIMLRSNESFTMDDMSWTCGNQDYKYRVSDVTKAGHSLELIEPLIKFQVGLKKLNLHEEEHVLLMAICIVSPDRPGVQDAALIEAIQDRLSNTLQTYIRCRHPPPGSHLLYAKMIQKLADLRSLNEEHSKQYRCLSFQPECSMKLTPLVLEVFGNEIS
Chain of Peroxisome proliferator-activated receptor gamma (Homo sapiens) (P37231 whole entry, looked up): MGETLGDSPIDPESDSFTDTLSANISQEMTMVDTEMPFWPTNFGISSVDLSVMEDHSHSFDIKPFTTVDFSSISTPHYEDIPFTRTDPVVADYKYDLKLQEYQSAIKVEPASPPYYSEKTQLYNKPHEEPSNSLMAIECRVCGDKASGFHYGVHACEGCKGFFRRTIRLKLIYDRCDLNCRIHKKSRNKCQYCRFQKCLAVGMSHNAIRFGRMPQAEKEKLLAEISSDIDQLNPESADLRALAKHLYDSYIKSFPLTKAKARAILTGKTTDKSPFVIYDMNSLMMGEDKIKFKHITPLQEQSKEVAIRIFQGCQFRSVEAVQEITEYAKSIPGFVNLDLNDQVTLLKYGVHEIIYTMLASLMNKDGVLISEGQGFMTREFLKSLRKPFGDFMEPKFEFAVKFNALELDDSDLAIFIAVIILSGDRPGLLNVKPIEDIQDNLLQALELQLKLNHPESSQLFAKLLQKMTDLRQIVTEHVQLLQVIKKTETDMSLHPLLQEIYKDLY
Chain of Voltage-gated inwardly rectifying potassium channel KCNH2 (Homo sapiens) (Q12809 whole entry, looked up): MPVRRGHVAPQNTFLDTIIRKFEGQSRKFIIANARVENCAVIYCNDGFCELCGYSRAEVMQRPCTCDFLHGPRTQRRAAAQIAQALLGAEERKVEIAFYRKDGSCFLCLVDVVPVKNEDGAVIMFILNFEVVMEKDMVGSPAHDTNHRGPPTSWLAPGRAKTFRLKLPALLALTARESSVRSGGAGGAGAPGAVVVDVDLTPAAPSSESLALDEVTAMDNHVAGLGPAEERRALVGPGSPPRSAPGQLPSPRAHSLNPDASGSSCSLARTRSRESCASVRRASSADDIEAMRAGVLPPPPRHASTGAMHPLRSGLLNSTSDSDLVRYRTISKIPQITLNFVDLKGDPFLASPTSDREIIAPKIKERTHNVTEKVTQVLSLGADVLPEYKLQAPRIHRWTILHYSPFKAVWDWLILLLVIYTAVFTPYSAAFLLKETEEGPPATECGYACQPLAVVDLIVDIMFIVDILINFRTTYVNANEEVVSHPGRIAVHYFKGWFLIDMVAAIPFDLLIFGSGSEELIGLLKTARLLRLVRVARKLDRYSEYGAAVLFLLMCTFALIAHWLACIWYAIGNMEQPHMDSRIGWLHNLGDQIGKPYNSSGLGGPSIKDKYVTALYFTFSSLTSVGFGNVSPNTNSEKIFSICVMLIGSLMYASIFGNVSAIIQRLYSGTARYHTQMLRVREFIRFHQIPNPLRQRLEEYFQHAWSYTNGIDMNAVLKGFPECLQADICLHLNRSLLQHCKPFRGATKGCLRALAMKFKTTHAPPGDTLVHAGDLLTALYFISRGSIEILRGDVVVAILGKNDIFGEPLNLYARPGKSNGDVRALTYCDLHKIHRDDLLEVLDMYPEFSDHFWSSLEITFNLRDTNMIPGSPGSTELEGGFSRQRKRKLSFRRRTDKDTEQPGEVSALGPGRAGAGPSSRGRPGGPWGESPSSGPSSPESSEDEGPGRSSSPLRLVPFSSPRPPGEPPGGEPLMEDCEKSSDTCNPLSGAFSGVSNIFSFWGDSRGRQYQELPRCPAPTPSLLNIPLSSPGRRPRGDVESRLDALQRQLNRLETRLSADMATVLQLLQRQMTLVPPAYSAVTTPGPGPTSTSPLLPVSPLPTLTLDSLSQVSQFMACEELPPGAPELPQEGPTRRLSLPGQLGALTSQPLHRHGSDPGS

As for `CCCCCCCCCCCCCC(=O)OC(C)C`, the result in assay [1], in [3], in assay [5] and in assay [6] was inactive. Besides, the Potency entry in [2], in [9], in assay [10] and in assay [11] was “inactive” each time. The max response in [4] was -13.5%; in [7], -10.1%; in assay [8], 7.8% (inactive).
Turning to `OC[C@H]1O[C@@H]2O[C@H]3[C@H](O)[C@@H](O)[C@@H](O[C@H]4[C@H](O)[C@@H](O)[C@@H](O[C@H]5[C@H](O)[C@@H](O)[C@@H](O[C@H]6[C@H](O)[C@@H](O)[C@@H](O[C@H]7[C@H](O)[C@@H](O)[C@@H](O[C@H]8[C@H](O)[C@@H](O)[C@@H](O[C@H]1[C@H](O)[C@H]2O)O[C@@H]8CO)O[C@@H]7CO)O[C@@H]6CO)O[C@@H]5CO)O[C@@H]4CO)O[C@@H]3CO`, the results for the max response in assay [4], in assay [7] and in assay [8] were 2.91%, 2.41% and 10.2% (inactive), respectively. In addition, the molecule was classed as inactive in assay [5] and in [6]. The activity change % (negative = inhibition) in [12] was 2.69% (inactive). The Potency result in assay [9], in assay [10] and in assay [11] was “inactive” each time.
Turning to `CC(C)(C)CC(C)(C)c1ccc(O)c(-n2nc3ccccc3n2)c1`, the Potency entry in assay [2], in assay [13], in [10] and in assay [11] was “inactive” in each case. Also, the call in assay [3] and in [6] was inactive. Besides, the activity change % (negative = inhibition) in assay [12] was -12.9% (inactive).
On to `NC(=O)c1ccccc1O`, for which the max response in assay [14] was 7.67%; in assay [4], -2.87%; in assay [7], -19%; in assay [8] it was 18.9% (inactive). The result in assay [15], in assay [1], in [3], in assay [5] and in assay [6] was inactive. Also, the Potency entry in assay [2], in assay [9], in assay [13], in assay [10] and in assay [11] was “inactive” each time. In [12], the activity change % (negative = inhibition) is -15.4% (inactive).
As to `Oc1c(Cl)cc(Cl)c(Cl)c1Cc1c(O)c(Cl)cc(Cl)c1Cl`, the Potency entry in assay [2] and in assay [10] was “inactive” each time. For the same molecule, in [11], the Potency is 1610 nM (active).
Turning to `CCCCCCCCCCCCCCCCO`, the max response is -7.5% in assay [14], 2.95% in assay [4], -10.1% in assay [7] and -12.7% (inactive) in assay [8]. Also, the call in [15], in assay [1], in assay [3], in assay [5] and in [6] was inactive. Also, the Potency entry in assay [2], in assay [9], in assay [13], in assay [10] and in [11] was “inactive” in each case. In [12], the activity change % (negative = inhibition) was 11.7% (inactive).
For `CCCN(CCC)S(=O)(=O)c1ccc(C(=O)O)cc1`, the max response was 32.2% and 48.9% in [14]; -13.7% and -10.4% in assay [4]; -8.2% and -10.3% in assay [7]; 6.91% (inactive) and 7.89% (inactive) in assay [8]. For the same molecule, the molecule was called inactive in [15], in [1], in assay [3], in assay [5] and in assay [6]. For the same molecule, the Potency result in assay [2], in assay [9], in assay [13], in [10] and in [11] was “inactive” in each case. The activity change % (negative = inhibition) in assay [12] is 8.08% (inactive) and 3.53% (inactive).
Regarding `OC[C@H]1O[C@@H](Oc2ccc(O)cc2)[C@H](O)[C@@H](O)[C@@H]1O`, the Potency entry in assay [9] was “inactive”.
In the case of `CN(C)C(=O)Nc1ccc(Cl)c(Cl)c1`, the max response in assay [14] was 4.49%; in assay [4] it was -0.181%; in [7] it was 0.705%; in assay [8], 4.3% (inactive). Besides, the call in [15], in [1], in assay [5] and in assay [6] was inactive. Also, the activity change % (negative = inhibition) in assay [12] is -2.96% (inactive). The Potency entry in [9], in [13], in [10] and in assay [11] was “inactive” throughout.
